{
  "source": "PubChem BioAssay (EPA / NIEHS)",
  "key": {"[1]": {"read-out": "Interleukin-1 alpha (IL1a), IL1A (gene 3552)", "assay": "BSK_LPS_IL1a: BioMAP Diversity Plus: LPS Assay for Interleukin-1 alpha (IL1a) Biomarker Activity (AID 2283080)", "details": "primary human HUVEC with PBMC; actives raise or lower the signal", "method_in_brief": "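Human umbilical vein endothelial cells co-cultured with peripheral blood mononuclear cells were LPS-stimulated and exposed to test chemicals for 24 h. IL-1 alpha was quantified by ELISA, with bidirectional curve fitting against DMSO as the negative control and baseline.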"}, "[2]": {"read-out": "Monocyte Chemoattractant Protein-1 (MCP1), CCL2 (gene 6347)", "assay": "BSK_LPS_MCP1: BioMAP Diversity Plus: LPS Assay for Monocyte Chemoattractant Protein-1 (MCP1) Biomarker Activity (AID 2283081)", "details": "primary human HUVEC with PBMC; actives raise or lower the signal", "method_in_brief": "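HUVEC plus PBMC co-culture (human primary cells, LPS system) exposed to test chemical for 24 h; MCP-1 measured by ELISA. Bidirectional curve fitting against DMSO baseline; parallel SRB total-protein staining flags overt cytotoxicity.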"}, "[3]": {"assay": "BSK_LPS_PGE2: BioMAP Diversity Plus: LPS Assay for Prostaglandin E2 (PGE2) Biomarker Activity (AID 2283082)", "details": "primary human HUVEC with PBMC; actives raise or lower the signal", "method_in_brief": "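Endpoint derived from bidirectional curve fitting versus DMSO of ELISA-measured PGE2 in LPS-stimulated human primary vascular co-culture (HUVEC with PBMC) harvested at 24 h.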"}, "[4]": {"read-out": "Macrophage colony-stimulating factor (MCSF), CSF1 (gene 1435)", "assay": "BSK_LPS_MCSF: BioMAP Diversity Plus: LPS Assay for Macrophage colony-stimulating factor (MCSF) Biomarker Activity (AID 2283083)", "details": "primary human HUVEC with PBMC; actives raise or lower the signal", "method_in_brief": "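Human umbilical vein endothelial cells co-cultured with peripheral blood mononuclear cells were exposed to compound for 24 h. M-CSF levels were measured by ELISA, and bidirectional curve fitting used DMSO as the negative control and baseline.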"}, "[5]": {"read-out": "Tissue Factor, F3 (gene 2152)", "assay": "BSK_LPS_TissueFactor: BioMAP Diversity Plus: LPS Assay for Tissue Factor Biomarker Activity (AID 2283084)", "details": "primary human HUVEC with PBMC; actives raise or lower the signal", "method_in_brief": "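Human umbilical vein endothelial cells co-cultured with peripheral blood mononuclear cells were dosed and stimulated with LPS. Cell-surface CD142 was quantified by ELISA at 24 h. Activity was fitted bidirectionally against DMSO baseline.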"}, "[6]": {"read-out": "Tumor necrosis factor (Homo sapiens) (UniProt P01375)", "assay": "BSK_LPS_TNFa: BioMAP Diversity Plus: LPS Assay for Tumour Necrosis Factor alpha (TNFa) Biomarker Activity (AID 2283085)", "details": "primary human HUVEC with PBMC; actives raise or lower the signal", "method_in_brief": "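Primary human vascular co-culture of HUVEC and PBMC; TNFa ELISA 24 h after treatment, analysed as increase or decrease relative to DMSO control.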"}, "[7]": {"read-out": "Vascular cell adhesion molecule 1 (VCAM1), VCAM1 (gene 7412)", "assay": "BSK_LPS_VCAM1: BioMAP Diversity Plus: LPS Assay for Vascular cell adhesion molecule 1 (VCAM1) Biomarker Activity (AID 2283086)", "details": "primary human HUVEC with PBMC; actives raise or lower the signal", "method_in_brief": "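Primary human vascular co-culture (umbilical vein endothelium plus PBMC) stimulated with LPS received chemical; 24 h later VCAM-1 was read by ELISA. Overt cytotoxicity was assessed by sulforhodamine B staining of parallel cultures at the same time point.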"}, "CD38, CD38 (gene 952)": {"read-out": "CD38, CD38 (gene 952)", "assay": "BSK_SAg_CD38: BioMAP Diversity Plus: SAg Assay for CD38 Biomarker Activity (AID 2283087)", "details": "primary human HUVEC with PBMC; actives raise or lower the signal", "method_in_brief": "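Fluorescence ELISA of cell-surface CD38 served as the read-out, with either increase or decrease fitted against DMSO controls. Cells were a human umbilical vein endothelium plus PBMC co-culture under SEB/TSST-1 stimulation, measured 24 h after dosing.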"}, "CD69, CD69 (gene 969)": {"read-out": "CD69, CD69 (gene 969)", "assay": "BSK_SAg_CD69: BioMAP Diversity Plus: SAg Assay for CD69 Biomarker Activity (AID 2283089)", "details": "primary human HUVEC with PBMC; actives raise or lower the signal", "method_in_brief": "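Values derive from bidirectional fitting relative to DMSO vehicle. Cells: umbilical vein endothelium plus peripheral blood mononuclear cells, treated 24 h before fluorescent ELISA for CD69.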"}, "[8]": {"read-out": "Monocyte Chemoattractant Protein-1 (MCP1), CCL2 (gene 6347)", "assay": "BSK_SAg_MCP1: BioMAP Diversity Plus: SAg Assay for Monocyte Chemoattractant Protein-1 (MCP1) Biomarker Activity (AID 2283090)", "details": "primary human HUVEC with PBMC; actives raise or lower the signal", "method_in_brief": "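MCP-1 levels in the endothelial–PBMC SAg co-culture were quantified by ELISA at 24 h post-dosing; both increases and decreases versus DMSO scored. Cytotoxicity monitored by SRB total protein in parallel cultures.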"}, "[9]": {"read-out": "E-selectin (Homo sapiens) (UniProt P16581)", "assay": "BSK_SAg_Eselectin: BioMAP Diversity Plus: SAg Assay for Eselectin Biomarker Activity (AID 2283091)", "details": "primary human HUVEC with PBMC; actives raise or lower the signal", "method_in_brief": "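HUVEC co-cultured with PBMC, compound dosed then read at 24 h; E-selectin measured by ELISA. Activity fitted bidirectionally against DMSO as negative control and baseline.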"}, "[10]": {"read-out": "Monokine induced gamma interferon (MIG), CXCL9 (gene 4283)", "assay": "BSK_SAg_MIG: BioMAP Diversity Plus: SAg Assay for Monokine induced gamma interferon (MIG) Biomarker Activity (AID 2283092)", "details": "primary human HUVEC with PBMC; actives raise or lower the signal", "method_in_brief": "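Values reflect bidirectional fitting of ELISA-measured MIG against DMSO vehicle, taken 24 h after dosing of a co-culture of human umbilical vein endothelial cells and peripheral blood mononuclear cells.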"}, "[11]": {"assay": "BSK_SAg_PBMCCytotoxicity: PBMC Cytotoxicity Assessment in the BioMAP Diversity Plus: SAg Assay (AID 2283093);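 also: fitted both ways against DMSO so a hit may be loss or gain of signal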", "details": "primary human HUVEC with PBMC", "method_in_brief": "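Compound added to 75,000 PBMC/well for 1 h; SEB and TSST-1 then added at 20 ng/mL final each; 90 h incubation; Alamar Blue 6 h; read 546/580 nm ex/em. Activity fitted bidirectionally relative to DMSO baseline.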"}, "[12]": {"read-out": "Interleukin-8 (IL8), CXCL8 (gene 3576)", "assay": "BSK_SAg_IL8: BioMAP Diversity Plus: SAg Assay for Interleukin-8 (IL8) Biomarker Activity (AID 2283094)", "details": "primary human HUVEC with PBMC; actives raise or lower the signal", "method_in_brief": "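In this co-culture of human umbilical vein endothelium with peripheral blood mononuclear cells, IL-8 is assayed by ELISA at 24 h. DMSO serves as baseline for bidirectional curve fitting.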"}, "[13]": {"assay": "BSK_SAg_Proliferation: Cell Proliferation Assessment in the BioMAP Diversity Plus: SAg Assay (AID 2283095)", "details": "primary human HUVEC with PBMC", "method_in_brief": "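Readout is SRB-stained protein (560 nm) in a primary human HUVEC and PBMC co-culture; sub-confluent cultures are read at 96 h. Activity is fitted bidirectionally using DMSO as baseline.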"}, "[14]": {"assay": "BSK_SAg_SRB: Viability Assessment in the BioMAP Diversity Plus: SAg Assay (AID 2283096);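 also: cells read one day after compound addition; hits may be either gain or loss of signal compared with DMSO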", "details": "primary human HUVEC with PBMC", "method_in_brief": "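Total protein by sulforhodamine B staining, 24 h after dosing, in HUVEC–PBMC co-culture; DMSO-referenced bidirectional fitting.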"}},
  "note": "Active and inactive are the calls of the source. The calls were made as follows: active = hit-call score of the fitted dose curve at least 0.9, where 1 is the maximum; inactive = score below 0.9.",
  "data": [
    {"smiles": "C=CC(=O)NCOCCCC", "values": [
      {"measurement": "outcome", "setting": "[1]", "result": "inactive"},
      {"measurement": "outcome", "setting": "[2]", "result": "inactive"},
      {"measurement": "outcome", "setting": "[3]", "result": "inactive"},
      {"measurement": "outcome", "setting": "[4]", "result": "inactive"},
      {"measurement": "outcome", "setting": "[5]", "result": "inactive"},
      {"measurement": "AC50", "setting": "[6]", "result": "20 µM (active)"},
      {"measurement": "outcome", "setting": "[7]", "result": "inactive"},
      {"measurement": "outcome", "setting": "CD38, CD38 (gene 952)", "result": "inactive"},
      {"measurement": "outcome", "setting": "CD69, CD69 (gene 969)", "result": "inactive"},
      {"measurement": "outcome", "setting": "[8]", "result": "inactive"},
      {"measurement": "outcome", "setting": "[9]", "result": "inactive"},
      {"measurement": "outcome", "setting": "[10]", "result": "inactive"},
      {"measurement": "outcome", "setting": "[11]", "result": "inactive"},
      {"measurement": "outcome", "setting": "[12]", "result": "inactive"},
      {"measurement": "outcome", "setting": "[13]", "result": "inactive"},
      {"measurement": "outcome", "setting": "[14]", "result": "inactive"}
    ]},
    {"smiles": "CCC1(C)C(=O)N(Cl)C(=O)N1Cl", "note": "(stereo not drawn)", "values": [
      {"measurement": "outcome", "setting": "[1]", "result": "inactive"},
      {"measurement": "outcome", "setting": "[2]", "result": "inactive"},
      {"measurement": "outcome", "setting": "[3]", "result": "inactive"},
      {"measurement": "outcome", "setting": "[4]", "result": "inactive"},
      {"measurement": "outcome", "setting": "[5]", "result": "inactive"},
      {"measurement": "outcome", "setting": "[6]", "result": "inactive"},
      {"measurement": "outcome", "setting": "[7]", "result": "inactive"},
      {"measurement": "outcome", "setting": "CD38, CD38 (gene 952)", "result": "inactive"},
      {"measurement": "outcome", "setting": "CD69, CD69 (gene 969)", "result": "inactive"},
      {"measurement": "outcome", "setting": "[8]", "result": "inactive"},
      {"measurement": "outcome", "setting": "[9]", "result": "inactive"},
      {"measurement": "outcome", "setting": "[10]", "result": "inactive"},
      {"measurement": "outcome", "setting": "[11]", "result": "inactive"},
      {"measurement": "outcome", "setting": "[12]", "result": "inactive"},
      {"measurement": "outcome", "setting": "[13]", "result": "inactive"},
      {"measurement": "outcome", "setting": "[14]", "result": "inactive"}
    ]},
    {"smiles": "CC(c1cc(C(C)(C)C)cc(C(C)(C)C)c1O)c1cc(C(C)(C)C)cc(C(C)(C)C)c1O", "values": [
      {"measurement": "outcome", "setting": "[1]", "result": "inactive"},
      {"measurement": "outcome", "setting": "[2]", "result": "inactive"},
      {"measurement": "outcome", "setting": "[3]", "result": "inactive"},
      {"measurement": "outcome", "setting": "[4]", "result": "inactive"},
      {"measurement": "outcome", "setting": "[5]", "result": "inactive"},
      {"measurement": "outcome", "setting": "[6]", "result": "inactive"},
      {"measurement": "outcome", "setting": "[7]", "result": "inactive"},
      {"measurement": "outcome", "setting": "CD38, CD38 (gene 952)", "result": "inactive"},
      {"measurement": "outcome", "setting": "CD69, CD69 (gene 969)", "result": "inactive"},
      {"measurement": "outcome", "setting": "[8]", "result": "inactive"},
      {"measurement": "outcome", "setting": "[9]", "result": "inactive"},
      {"measurement": "outcome", "setting": "[10]", "result": "inactive"},
      {"measurement": "outcome", "setting": "[11]", "result": "inactive"},
      {"measurement": "outcome", "setting": "[12]", "result": "inactive"},
      {"measurement": "AC50", "setting": "[13]", "result": "5.29 µM (active)"},
      {"measurement": "outcome", "setting": "[14]", "result": "inactive"}
    ]}
  ]
}
